Usually Inhibition stands for the share of the control response that was lost under treatment. Low readings indicate little suppression, high ones strong suppression.

What all share (type): functional
Assay [1] deals with Plasmodium falciparum. Put plainly: GSK_TCMDC: Inhibition of Plasmodium falciparum 3D7 in whole red blood cells, using parasite LDH activity as an index of growth. Test compounds present at 2uM.
The test system of assay [2] is Plasmodium falciparum. Put plainly: GSK_TCMDC: Inhibition of Plasmodium falciparum Dd2 in whole red blood cells, using parasite LDH activity as an index of growth. Test compounds present at 2uM.
In the next assay the test system is HepG2. Put plainly: GSK_TCMDC: Percent inhibition of human HepG2 cell line. Test compounds present at 10uM.

With `Cc1ccccc1NC(=O)C1CSCN1C(=O)OCc1ccccc1` (stereo not given), the Inhibition was 91% in the assay with Plasmodium falciparum [1], 0% in the assay with Plasmodium falciparum [2] and 8% in the assay with HepG2.
As for `O=C(NCc1cccc(C(F)(F)F)c1)c1ccc(CNC(=O)c2ccc(O)c(-c3ccc(Cl)c(Cl)c3)c2)cc1`, the Inhibition stood at 92% in the assay with Plasmodium falciparum [1], 15% in the assay on Plasmodium falciparum [2] and 7% in the assay with HepG2.
In the case of `Cc1cc(OCC2CCN(c3ccc(C(=O)NC4CC4)cn3)CC2)ccc1F`, the Inhibition with Plasmodium falciparum [1] is reported as 94%; with Plasmodium falciparum [2] it was 95%; in the assay with HepG2 it was 6%.
`Cl.O=c1cc(NCCCNCc2scc(I)c2I)[nH]c2ccccc12`: the Inhibition in the assay on Plasmodium falciparum [1] is given as 100%; with Plasmodium falciparum [2] it was 73%; with HepG2, 0%.
As to `Cc1cc(C(=O)Nc2ccc(OCc3ccccc3)cc2)on1`, the results for the Inhibition in the assay with Plasmodium falciparum [1], with Plasmodium falciparum [2] and in the assay with HepG2 were 87%, 89% and 1%, respectively.
In the case of `CN1CCN(CCCN(Cc2cccc(-c3ccc(CNC4CCCC4)cc3)c2)C(=O)CCC2CCCC2)CC1.O=C(O)C(F)(F)F`, the Inhibition in the assay with Plasmodium falciparum [1] was found to be 97%; in the assay with Plasmodium falciparum [2], 84%; in the assay on HepG2, 16%.
As to `CCCNCc1ccc(-c2ccc(CN(CCOC)C(=O)c3cscn3)cc2)nc1.O=C(O)C(F)(F)F`, the Inhibition is given as 99% in the assay on Plasmodium falciparum [1], 16% with Plasmodium falciparum [2] and 13% with HepG2.
Consider `COc1ccc(-c2cc(C(=O)N[C@@H](Cc3ccccc3)C(=O)NCCN3CCCCC3)ccc2O)cc1`, for which the Inhibition in the assay with Plasmodium falciparum [1] worked out at 96%; in the assay on Plasmodium falciparum [2], 0%; in the assay with HepG2 it was 0%.
Take `Cc1c(F)cc(C(=O)NC2CC2)cc1-c1ccc2c(cnn2S(=O)(=O)c2ccc(C#N)cc2)c1`: the results for the Inhibition in the assay with Plasmodium falciparum [1], with Plasmodium falciparum [2] and in the assay with HepG2 were 97%, 92% and 17%, respectively.
The like results for `CCn1c(SCc2ccc(F)cc2)nc2sc3c(c2c1=O)CCN(C)C3` were, in that order, 95%, 81% and 2%.
The like results for `Cc1cccc2nc(-c3ccc(-c4ccc(CN5CCCC(O)C5)cc4)s3)[nH]c12.O=C(O)C(F)(F)F` (stereo not given) were, in that order, 100%, 29% and 38%.
Take `Cc1cc(N2CCN(CC3CCN(C)CC3)CC2)nc(Nc2ccc(Br)cc2)n1`: the values for the Inhibition in the assay with Plasmodium falciparum [1], in the assay with Plasmodium falciparum [2] and in the assay on HepG2 were 100%, 100% and 31%, respectively.
Turning to `Cl.O=c1cc(NCCNCc2cccc(-c3ccccc3)c2)[nH]c2ccccc12`, the Inhibition with Plasmodium falciparum [1] is given as 93%; in the assay with Plasmodium falciparum [2] it was 68%; in the assay with HepG2 it was 0%.
The like results for `Cc1noc(-c2cccs2)c1C(=O)NC(C)c1cccc2ccccc12` (stereo not given) were, in that order, 97%, 95% and 0%.
As to `CN(C(=O)NCCc1ccccc1)C1CCN(CCCCCNC(=O)/C=C/c2ccc(Cl)c(Cl)c2)CC1`, the Inhibition in the assay with Plasmodium falciparum [1] is on record as 93%; in the assay on Plasmodium falciparum [2], 11%; in the assay with HepG2, 43%.
The like results for `COc1ccc(C2C(C(=O)Nc3cc(C)ccc3OC)c3ccccc3C(=O)N2C)cc1` (stereo not given) were, in that order, 86%, 3% and 3%.
The like results for `Cn1ccnc1CCC(=O)Nc1ccc(Cl)cc1C(=O)Nc1ccc(Cl)cc1` were, in that order, 92%, 3% and 28%.
The like results for `COc1ccccc1CNC(=O)c1cc(OC)c(OC)cc1NC(=O)c1cccs1` were, in that order, 88%, 71% and 12%.
Turning to `COc1cccc(CNC[C@@H](O)[C@H](Cc2ccccc2)NC(=O)c2cc3c4c(c2)c(C(C)C)cn4CCS(=O)(=O)N3C)c1.O=CO`, the Inhibition in the assay on Plasmodium falciparum [1] stood at 98%; in the assay on Plasmodium falciparum [2] it was 98%; in the assay with HepG2, 21%.
`CCN1CCC(N(Cc2ccc(-c3ccc(C(F)(F)F)cc3)cc2)C(=O)Cn2c(SCc3ccc(F)cc3)nc(=O)c3c2CCC3)CC1.O=C(O)C(O)C(O)C(=O)O`: the results for the Inhibition with Plasmodium falciparum [1], with Plasmodium falciparum [2] and in the assay with HepG2 were 90%, 96% and 46%, respectively.
With `CCCc1ccc(NC(=O)c2ccc(CN3CCCN(Cc4ccc(OC)cc4)CC3)cc2)cc1.O=C(O)C(F)(F)F`, the Inhibition came to 81% in the assay on Plasmodium falciparum [1], 0% with Plasmodium falciparum [2] and 47% in the assay on HepG2.
For `O=C(NCC1CCN(CC2CCCCC2)C1)c1cc(-c2cccc(Cl)c2)cs1.O=C(O)C(F)(F)F` (stereo not given), the Inhibition in the assay on Plasmodium falciparum [1] was 85%; with Plasmodium falciparum [2] it was 8%; in the assay with HepG2, 51%.
The like results for `COc1ccc(CCN2CCC(CN(C)Cc3cnn(-c4ccccc4)c3)CC2)cc1` were, in that order, 90%, 5% and 25%.
The like results for `CCN(CC)CCN(Cc1ccc(-c2ccc(C(F)(F)F)cc2)cc1)C(=O)Cn1c(CCc2c(F)cc(F)cc2F)nc(=O)c2ccccc21.O=C(O)C(O)C(O)C(=O)O` were, in that order, 89%, 26% and 39%.
On to `C=CCn1c(=N)c(C(=O)NC2CCCCC2)cc2c(=O)n3cccc(C)c3nc21`, for which the figures for the Inhibition in the assay on Plasmodium falciparum [1], in the assay on Plasmodium falciparum [2] and in the assay on HepG2 were 92%, 58% and 0%, respectively.
The like results for `O=C1c2ccccc2C(=O)N1CCOc1c(Br)cc(Br)cc1CNCCCNc1cc(=O)c2ccccc2[nH]1` were, in that order, 92%, 12% and 10%.
Take `CC1CN(Cc2ccc(C#N)cc2)CCN1c1ccc(NC(=O)c2cccs2)cc1.O=C(O)C(F)(F)F` (stereo not given): the Inhibition in the assay with Plasmodium falciparum [1] was 93%; with Plasmodium falciparum [2], 89%; with HepG2 it was 8%.
As for `COc1ccc(CN2CCCC(Nc3ccc(F)c(F)c3)C2)c(O)c1` (stereo not given), the Inhibition in the assay with Plasmodium falciparum [1] came to 95%; in the assay on Plasmodium falciparum [2] it was 83%; in the assay with HepG2 it was 14%.
The like results for `C=CCOC(=O)N1CCC(CNCc2cccc(-c3cccc(-c4nc5cc(F)ccc5[nH]4)c3)c2)C1.O=C(O)C(F)(F)F` (stereo not given) were, in that order, 100%, 49% and 20%.
Turning to `Brc1cc2c(cc1C=NNc1nc(=Nc3ccccc3)[nH]c(=Nc3ccccc3)[nH]1)OCO2`, the Inhibition turned out to be 100% with Plasmodium falciparum [1], 32% in the assay with Plasmodium falciparum [2] and 0% in the assay with HepG2.

The values above are taken from ChEMBL document CHEMBL1157539, “Thousands of chemical starting points for antimalarial lead identification” (Nature, 2010).
